Here are results for eight molecules from article PMC5540273 (PLoS ONE, 2017).

Settings in all cases: concentration: 1 μM, replicates: in singlicate; n = 1
The subject of assay [1] is T1, PCTK2.
T1 construct: gene CDK17

For assay [2], the system named is T2, PCTK3.
T2 construct: gene CDK18

Assay [3] deals with PDGFRA.
For assay [4], the system named is PDGFRB.
Assay [5] concerns PDPK1.
The subject of assay [6] is PFTAIRE2.
The test system of assay [7] is T3, PFTK1.
T3 construct: gene CDK14

Assay [8] has as its system PHKG1.
The subject of assay [9] is PHKG2.
Assay [10] deals with PIK3C2B.
For assay [11], the system named is PIK3C2G.
The subject of assay [12] is PIK3CA.
Assay [13] relates to PIK3CB.
For assay [14], the system named is PIK3CD.
Assay [15] relates to PIK3CG.
In assay [16] the test system is T4, PIK4CB.
T4 construct: gene PI4KB

In assay [17] the test system is PIKFYVE.
In assay [18] the test system is PIM1.
Assay [19] deals with PIM2.
Assay [20] concerns PIM3.
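Note: KINOMEscan kinase panel screen.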

On to `Cc1occc1-c1ncc(OC[C@@H](N)Cc2c[nH]c3ccccc23)cc1-c1ccc2[nH]nc(C)c2c1.O=C(O)C(F)(F)F` [GSK682037], for which the “%Inh” value is given as 0% in assay [1]; 0% in assay [2]; 0% in [3]; 81% in [4]; 0% in assay [5]; 16% in assay [6]. Also, the “%Inh” value came to 14% in assay [7]; 0% in assay [8]; 0% in assay [9]; 0% in assay [10]; 0% in assay [11]; 0% in assay [12]. The “%Inh” value was found to be 0% in assay [13]; 0% in assay [14]; 0% in assay [15]; 0% in assay [16]; 0% in assay [17]; 39% in assay [18]. For the same molecule, the “%Inh” value in [19] is 97.4%; in assay [20], 64%.

On to `Oc1cc(Nc2ccnc3cc(I)ccc23)ccc1F` [GW552771], for which the “%Inh” value in assay [1] is 0%; in [2], 15%; in assay [3] it was 19%; in assay [4], 49%; in assay [5], 0%; in assay [6], 0%. Further, the “%Inh” value in assay [7], in assay [8], in assay [9], in [10], in assay [11] and in [12] was 0% in each case. In addition, the “%Inh” value in assay [13] came to 0%; in assay [14], 19%; in assay [15] it was 0%; in assay [16], 20%; in assay [17] it was 13%; in [18], 8%. Besides, the “%Inh” value in assay [19] and in assay [20] was 0% throughout.

Take `Cc1cccc(Nc2nc(N[C@H]3CCNC3)ncc2C(N)=O)c1.Cl` [GSK2197149]: the “%Inh” value in assay [1] was 7%; in assay [2] it was 34%; in assay [3], 58%; in assay [4] it was 89%; in assay [5], 7%; in assay [6], 7%. The “%Inh” value was determined as 15% in assay [7]; 66% in assay [8]; 68% in assay [9]; 0% in assay [10]; 0% in assay [11]; 0% in assay [12]. For the same molecule, the “%Inh” value is 0% in assay [13]; 0% in assay [14]; 0% in assay [15]; 8% in assay [16]; 0% in [17]; 28% in assay [18]. In addition, the “%Inh” value in assay [19] was 68%; in assay [20] it was 76%.

In the case of `COc1ccc(-c2coc3ccc(-c4nnc(SCc5ccc(OC)c(C(F)(F)F)c5)o4)cc23)cc1`, the “%Inh” value in assay [1] worked out at 9%; in [2], 9%; in assay [3], 23%; in assay [4], 16%; in assay [5] it was 12%; in assay [6] it was 0%. Besides, the “%Inh” value in assay [7] is reported as 19%; in assay [8], 3%; in assay [9], 4%; in [10] it was 0%; in assay [11], 13%; in [12], 0%. For the same molecule, the “%Inh” value was determined as 27% in [13]; 11% in assay [14]; 0% in [15]; 0% in assay [16]; 0% in assay [17]; 0% in assay [18]. In addition, the “%Inh” value in assay [19] is listed as 18%; in assay [20], 4%.

For the molecule `NCCCC(NC(=O)c1cc(Br)c(-c2ccnc3[nH]ccc23)s1)c1ccccc1.O=C(O)C(F)(F)F.O=C(O)C(F)(F)F` (stereo not shown) [GSK1287544], the “%Inh” value is on record as 0% in assay [1]; 0% in assay [2]; 0% in assay [3]; 28% in assay [4]; 14% in assay [5]; 25% in [6]. Besides, the “%Inh” value in assay [7], in [8], in assay [9], in [10], in assay [11] and in [12] was 0% throughout. Besides, the “%Inh” value in [13] is on record as 100%; in assay [14], 0%; in assay [15] it was 0%; in [16], 0%; in [17], 0%; in assay [18], 59%. In addition, the “%Inh” value is 93% in assay [19] and 22% in assay [20].

As for `CN(c1ccc(NC(=O)Nc2cc(C(F)(F)F)ccc2F)cc1)c1ccnc(Nc2ccc(S(N)(=O)=O)cc2)n1` [GW809893], the “%Inh” value in assay [1] is 97.9%; in assay [2], 95.5%; in assay [3], 96.1%; in [4], 99.9%; in assay [5], 35%; in [6], 96.5%. Moreover, the “%Inh” value in assay [7] amounted to 97%; in assay [8], 14%; in assay [9] it was 0%; in assay [10], 29%; in assay [11] it was 39%; in [12] it was 3%. Besides, the “%Inh” value worked out at 0% in [13]; 30% in assay [14]; 31% in [15]; 0% in [16]; 0% in assay [17]; 0% in assay [18]. Besides, the “%Inh” value in assay [19] and in assay [20] was 0% each time.

Regarding `CCCCc1nn2ncccc2c1-c1ccnc(Nc2ccc(N3CCN(C)CC3)cc2)n1` [GW684941], the “%Inh” value in [1] is 37%; in assay [2] it was 16%; in [3], 98.8%; in assay [4], 100%; in assay [5], 0%; in assay [6], 0%. Moreover, the “%Inh” value is listed as 0% in assay [7]; 20% in assay [8]; 4% in assay [9]; 66% in assay [10]; 0% in [11]; 0% in assay [12]. Further, the “%Inh” value amounted to 0% in [13]; 41% in [14]; 0% in assay [15]; 74% in assay [16]; 51% in assay [17]; 0% in [18]. Further, the “%Inh” value in assay [19] and in assay [20] was 0% each time.

In the case of `Cl.c1ccc(-c2ccc3c(Nc4ccc5[nH]ccc5c4)ccnc3c2)nc1` [GW440138], the “%Inh” value in assay [1] is listed as 6%; in [2], 28%; in assay [3], 99.2%; in assay [4], 99.9%; in assay [5] it was 0%; in assay [6], 0%. The “%Inh” value in [7] amounted to 14%; in assay [8], 0%; in [9], 0%; in [10], 0%; in assay [11], 0%; in assay [12] it was 0%. Besides, the “%Inh” value in [13] was found to be 37%; in assay [14] it was 2%; in [15], 0%; in assay [16], 0%; in assay [17], 16%; in [18], 0%. Besides, the “%Inh” value in assay [19] and in [20] was 0% in each case.
